Assay results from PubChem BioAssay AID1159580 (chemical genetic matrix, 2015).
Several values for one entry are separate records, joined by “and”; a condition that tells them apart may be missing. Equal entries are not always repeated. Out of some 5,500 compounds screened, about 2,000 (36%) were called active. Not shown: some 18% with an inconclusive outcome. Rule as the data show it: active = normalized growth mostly below about 0.91 (no sharp cut-off); inconclusive = no clear call, values can overlap the other calls; inactive = mostly above about 0.92. Some of the results follow.

Test: chemical genetic growth profiling, strain panel (AID 1159580);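 also: tested at 20 µM; growth read once vehicle control cultures reached saturation at 30 °C; 1 = growth at the plate median or of vehicle wells; lower values mean less growth of the strain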
Settings: growth OD

Measured: normalized growth

Cc1ccc(C(=O)C(C)CN2CCCCC2)cc1 (configuration not stated)
inactive: S. cerevisiae deletion strains, locus YBR021W, strain FUR4, stronger effect = lower value 1 | S. cerevisiae deletion strains, locus YBR229C, strain ROT2, stronger effect = lower value 1.01 | S. cerevisiae deletion strains, locus YCL029C, strain bik1, stronger effect = lower value 1.02 | S. cerevisiae deletion strains, locus YDL035C, strain GPR1, stronger effect = lower value 1.01 | S. cerevisiae deletion strains, locus YDL074C, strain BRE1, stronger effect = lower value 1.01 | S. cerevisiae deletion strains, locus YDL101C, strain DUN1, stronger effect = lower value 1.01 | S. cerevisiae deletion strains, locus YDL134C, strain PPH21, stronger effect = lower value 1.02 | S. cerevisiae deletion strains, locus YDL185W, strain tfp1, stronger effect = lower value 1.02 | S. cerevisiae deletion strains, locus YDL192W, strain arf1, stronger effect = lower value 1.02 | S. cerevisiae deletion strains, locus YDR101C, strain arx1, stronger effect = lower value 0.998 | S. cerevisiae deletion strains, locus YDR150W, strain NUM1, stronger effect = lower value 1 | S. cerevisiae deletion strains, locus YDR162C, strain NBP2, stronger effect = lower value 1.01 | S. cerevisiae deletion strains, locus YDR318W, strain mcm21, stronger effect = lower value 1.02 | S. cerevisiae deletion strains, locus YDR388W, stronger effect = lower value 1.02 | S. cerevisiae deletion strains, locus YDR502C, strain sam2, stronger effect = lower value 1.01 | S. cerevisiae deletion strains, locus YEL061C, strain CIN8, stronger effect = lower value 1.01 | S. cerevisiae deletion strains, locus YER110C, stronger effect = lower value 1.01 | S. cerevisiae deletion strains, locus YER155C, strain BEM2, stronger effect = lower value 1.01 | S. cerevisiae deletion strains, locus YER167W, strain BCK2, stronger effect = lower value 1.02 | S. cerevisiae deletion strains, locus YGL078C, strain dbp3, stronger effect = lower value 1.01 | S. cerevisiae deletion strains, locus YGL086W, strain mad1, stronger effect = lower value 1.03 | S. cerevisiae deletion strains, locus YGL248W, strain PDE1, stronger effect = lower value 1.01 | S. cerevisiae deletion strains, locus YGR078C, strain PAC10, stronger effect = lower value 1 | S. cerevisiae deletion strains, locus YGR135W, strain pre9, stronger effect = lower value 1 | S. cerevisiae deletion strains, locus YGR229C, strain SMI1, stronger effect = lower value 0.983 | S. cerevisiae deletion strains, locus YGR252W, strain gcn5, stronger effect = lower value 0.987 | S. cerevisiae deletion strains, locus YHR030C, strain SLT2, stronger effect = lower value 1.01 and 0.991 | S. cerevisiae deletion strains, locus YHR079C, strain IRE1 (second series), stronger effect = lower value 1.02 | S. cerevisiae deletion strains, locus YHR079C, strain IRE1, stronger effect = lower value 0.993 | S. cerevisiae deletion strains, locus YHR094C, strain hxt1, stronger effect = lower value 1.01 | S. cerevisiae deletion strains, locus YHR129C, strain ARP1, stronger effect = lower value 1.02 | S. cerevisiae deletion strains, locus YHR200W, strain rpn10, stronger effect = lower value 1.02 | S. cerevisiae deletion strains, locus YIL066C, strain RNR3, stronger effect = lower value 1.01 | S. cerevisiae deletion strains, locus YIL073C, strain SPO22, stronger effect = lower value 0.993 | S. cerevisiae deletion strains, locus YIL125W, strain kgd1, stronger effect = lower value 1.02 | S. cerevisiae deletion strains, locus YIR030C, strain dcg1, stronger effect = lower value 1.01 | S. cerevisiae deletion strains, locus YJL095W, strain BCK1, stronger effect = lower value 0.973 and 0.966 | S. cerevisiae deletion strains, locus YJL134W, strain LCB3, stronger effect = lower value 1.01 | S. cerevisiae deletion strains, locus YJL168C, strain set2, stronger effect = lower value 1.02 | S. cerevisiae deletion strains, locus YJL187C, strain SWE1 (second series), stronger effect = lower value 1 | S. cerevisiae deletion strains, locus YJR043C, strain POL32, stronger effect = lower value 1.02 | S. cerevisiae deletion strains, locus YJR066W, strain TOR1, stronger effect = lower value 0.907 | S. cerevisiae deletion strains, locus YKL009W, strain mrt4, stronger effect = lower value 1.03 | S. cerevisiae deletion strains, locus YKL068W, stronger effect = lower value 1.01 | S. cerevisiae deletion strains, locus YKL085W, strain MDH1 (second series), stronger effect = lower value 1.03 | S. cerevisiae deletion strains, locus YKL085W, strain MDH1, stronger effect = lower value 1.03 | S. cerevisiae deletion strains, locus YKL190W, strain CNB1, stronger effect = lower value 1.01 | S. cerevisiae deletion strains, locus YKR001C, strain vps1, stronger effect = lower value 1.03 | S. cerevisiae deletion strains, locus YLR039C, strain RIC1, stronger effect = lower value 0.993 | S. cerevisiae deletion strains, locus YLR058C, strain SHM2, stronger effect = lower value 1.02 | S. cerevisiae deletion strains, locus YLR102C, strain apc9, stronger effect = lower value 1.01 | S. cerevisiae deletion strains, locus YLR113W, strain HOG1, stronger effect = lower value 1.01 | S. cerevisiae deletion strains, locus YLR262C, strain YPT6, stronger effect = lower value 1.02 | S. cerevisiae deletion strains, locus YLR268W, strain sec22, stronger effect = lower value 1 | S. cerevisiae deletion strains, locus YLR330W, strain CHS5, stronger effect = lower value 1 | S. cerevisiae deletion strains, locus YLR342W, strain FKS1 (second series), stronger effect = lower value 0.973 | S. cerevisiae deletion strains, locus YLR371W, strain rom2, stronger effect = lower value 1.02 | S. cerevisiae deletion strains, locus YLR418C, strain cdc73, stronger effect = lower value 1.02 | S. cerevisiae deletion strains, locus YML016C, strain PPZ1, stronger effect = lower value 1.01 | S. cerevisiae deletion strains, locus YML032C, strain rad52, stronger effect = lower value 1.01 | S. cerevisiae deletion strains, locus YML124C, strain tub3, stronger effect = lower value 1.01 | S. cerevisiae deletion strains, locus YMR078C, strain ctf18, stronger effect = lower value 1.02 | S. cerevisiae deletion strains, locus YMR223W, strain ubp8, stronger effect = lower value 1.01 | S. cerevisiae deletion strains, locus YMR307W, strain GAS1, stronger effect = lower value 1.14 | S. cerevisiae deletion strains, locus YNL067W, strain RPL9B, stronger effect = lower value 1.01 | S. cerevisiae deletion strains, locus YNL128W, strain TEP1, stronger effect = lower value 1.03 | S. cerevisiae deletion strains, locus YNL183C, strain NPR1, stronger effect = lower value 0.899 | S. cerevisiae deletion strains, locus YNL233W, strain BNI4, stronger effect = lower value 0.993 | S. cerevisiae deletion strains, locus YNL250W, strain rad50, stronger effect = lower value 1.01 | S. cerevisiae deletion strains, locus YNL271C, strain bni1, stronger effect = lower value 1.02 | S. cerevisiae deletion strains, locus YNL298W, strain CLA4, stronger effect = lower value 1.03 | S. cerevisiae deletion strains, locus YNL307C, strain MCK1, stronger effect = lower value 1.03 | S. cerevisiae deletion strains, locus YNL322C, strain KRE1, stronger effect = lower value 1.01 | S. cerevisiae deletion strains, locus YNR052C, strain pop2, stronger effect = lower value 1.02 | S. cerevisiae deletion strains, locus YOL006C, strain TOP1, stronger effect = lower value 1 | S. cerevisiae deletion strains, locus YOL012C, strain htz1 0.819 | S. cerevisiae deletion strains, locus YOL147C, strain pex11, stronger effect = lower value 1.01 | S. cerevisiae deletion strains, locus YOR061W, strain CKA2, stronger effect = lower value 1.02 | S. cerevisiae deletion strains, locus YOR069W, strain VPS5, stronger effect = lower value 1 | S. cerevisiae deletion strains, locus YOR136W, strain idh2, stronger effect = lower value 1.02 | S. cerevisiae deletion strains, locus YOR144C, strain elg1, stronger effect = lower value 1.01 | S. cerevisiae deletion strains, locus YOR184W, strain ser1, stronger effect = lower value 1.01 | S. cerevisiae deletion strains, locus YOR231W, strain MKK1, stronger effect = lower value 0.984 | S. cerevisiae deletion strains, locus YOR316C, strain cot1, stronger effect = lower value 1.02 | S. cerevisiae deletion strains, locus YPL055C, strain LGE1, stronger effect = lower value 1.03 | S. cerevisiae deletion strains, locus YPL256C, strain CLN2, stronger effect = lower value 0.976 | S. cerevisiae deletion strains, locus YPR119W, strain clb2, stronger effect = lower value 1.02 | S. cerevisiae deletion strains, locus YPR141C, strain kar3, stronger effect = lower value 1.02 | S. cerevisiae deletion strains, locus YPR163C, strain tif3, stronger effect = lower value 1.03 | S. cerevisiae deletion strains, locus YPR167C, strain met16, stronger effect = lower value 1.02 | S. cerevisiae deletion strains, strain wtn01, stronger effect = lower value 1.01 | S. cerevisiae strains, strain wild type, stronger effect = lower value 1.01
